# Reference: article PMC7862700, “An all-to-all approach to the identification of sequence-specific readers for epigenetic DNA modifications on cytosine”
# Legend:
# Test in all cases: DAPPL (digital affinity profiling via proximity ligation, sequencing); 10 mM Tris-HCl pH 7.5, 50 mM NaCl, 1 mM DTT, 4% glycerol, room temperature, 30 min; GST-TFs on glutathione beads, 16-mer random dsDNA library, 0.1% formaldehyde crosslink after washing; high values mean tight binding
# FEV = molecular target: T1, FEV (Homo sapiens, UniProt Q99581 1-238); conditions: protein: recombinant; tags: N-terminal GST; dsDNA, one strand shown
# T1 sequence: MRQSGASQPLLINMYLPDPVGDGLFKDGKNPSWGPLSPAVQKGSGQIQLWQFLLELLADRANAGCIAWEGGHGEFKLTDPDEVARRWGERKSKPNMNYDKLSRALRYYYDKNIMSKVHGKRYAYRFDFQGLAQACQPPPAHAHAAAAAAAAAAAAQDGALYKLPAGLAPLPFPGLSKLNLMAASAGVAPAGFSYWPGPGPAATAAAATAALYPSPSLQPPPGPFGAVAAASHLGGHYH
# How it was run: (§1)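 Pools of DNA-barcoded human transcription factors, expressed in yeast as GST fusions on glutathione beads and combined with a tag-only sample, were incubated with 200 nmole of a 16-mer random double-stranded DNA library. Incubation took 30 min at room temperature in Tris/NaCl/DTT/glycerol buffer and was followed by washing, 0.1% formaldehyde crosslinking, proximity ligation (BsaI/T4 ligase, 1 h, 37 °C), PCR amplification and sequencing on an Illumina NextSeq500. Binding signal is the ratio of a hexamer's read frequency for a factor to its frequency for the tag-only sample.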
# ETV5 = ETV5 (Homo sapiens, UniProt P41161 1-510); conditions: protein: recombinant; tags: N-terminal GST; dsDNA, one strand shown
# How it was run: as §1
# HSF1 = HSF1 (Homo sapiens, UniProt Q00613 1-529); conditions: protein: recombinant; tags: N-terminal GST; chain copies: 3; dsDNA, one strand shown
# How it was run: as §1
# SPIC = molecular target: T2, SPIC (Homo sapiens, UniProt Q8N5J4 1-248); conditions: protein: recombinant; tags: N-terminal GST; dsDNA, one strand shown
# T2 sequence: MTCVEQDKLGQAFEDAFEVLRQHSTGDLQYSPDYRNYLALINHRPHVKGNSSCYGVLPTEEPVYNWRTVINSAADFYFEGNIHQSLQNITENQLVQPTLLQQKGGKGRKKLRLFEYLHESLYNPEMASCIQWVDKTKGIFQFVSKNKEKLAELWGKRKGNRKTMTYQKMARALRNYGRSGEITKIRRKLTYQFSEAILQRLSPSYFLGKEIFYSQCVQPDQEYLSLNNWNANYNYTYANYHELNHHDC
# How it was run: as §1
# ELF4 = ELF4 (Homo sapiens, UniProt Q99607 1-663); conditions: protein: recombinant; tags: N-terminal GST; dsDNA, one strand shown
# How it was run: as §1
# ELK4 = molecular target: T3, ELK4 (Homo sapiens, UniProt P28324-2 1-405); conditions: protein: recombinant; tags: N-terminal GST; dsDNA, one strand shown
# T3 sequence: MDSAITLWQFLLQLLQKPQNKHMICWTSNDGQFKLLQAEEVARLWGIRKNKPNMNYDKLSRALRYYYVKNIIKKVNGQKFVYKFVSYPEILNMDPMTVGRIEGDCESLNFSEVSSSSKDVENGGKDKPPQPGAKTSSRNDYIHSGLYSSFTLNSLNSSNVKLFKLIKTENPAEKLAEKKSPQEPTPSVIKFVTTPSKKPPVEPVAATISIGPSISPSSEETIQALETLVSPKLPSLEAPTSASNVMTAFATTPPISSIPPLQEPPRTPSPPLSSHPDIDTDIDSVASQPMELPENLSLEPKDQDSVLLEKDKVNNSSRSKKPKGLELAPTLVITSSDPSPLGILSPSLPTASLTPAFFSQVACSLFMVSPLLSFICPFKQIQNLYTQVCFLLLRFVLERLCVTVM
# How it was run: as §1
# ETV2 = molecular target: T4, ETV2 (Homo sapiens, UniProt O00321 1-342); conditions: protein: recombinant; tags: N-terminal GST; dsDNA, one strand shown
# T4 sequence: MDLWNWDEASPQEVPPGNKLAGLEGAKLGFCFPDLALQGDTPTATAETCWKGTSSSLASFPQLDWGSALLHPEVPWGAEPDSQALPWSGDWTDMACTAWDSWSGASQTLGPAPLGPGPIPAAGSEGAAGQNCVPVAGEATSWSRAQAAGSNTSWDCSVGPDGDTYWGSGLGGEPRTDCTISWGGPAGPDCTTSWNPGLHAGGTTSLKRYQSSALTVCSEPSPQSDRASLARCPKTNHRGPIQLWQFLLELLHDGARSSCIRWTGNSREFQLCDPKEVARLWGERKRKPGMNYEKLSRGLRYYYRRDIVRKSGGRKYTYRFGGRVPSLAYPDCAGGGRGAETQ
# How it was run: as §1
# ELF3 = molecular target: T5, ELF3 (Homo sapiens, UniProt P78545 1-371); conditions: protein: recombinant; tags: N-terminal GST; dsDNA, one strand shown
# T5 sequence: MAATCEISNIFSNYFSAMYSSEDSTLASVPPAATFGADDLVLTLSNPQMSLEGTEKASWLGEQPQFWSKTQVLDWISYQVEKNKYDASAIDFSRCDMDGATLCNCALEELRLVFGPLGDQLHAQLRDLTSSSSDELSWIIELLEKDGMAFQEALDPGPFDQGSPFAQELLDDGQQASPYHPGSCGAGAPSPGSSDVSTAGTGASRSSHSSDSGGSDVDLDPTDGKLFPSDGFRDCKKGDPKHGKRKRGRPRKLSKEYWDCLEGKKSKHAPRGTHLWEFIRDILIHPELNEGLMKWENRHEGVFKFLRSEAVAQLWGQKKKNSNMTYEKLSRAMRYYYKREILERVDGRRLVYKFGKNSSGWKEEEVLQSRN
# How it was run: as §1
# CRX = CRX (Homo sapiens, UniProt O43186 1-299); conditions: protein: recombinant; tags: N-terminal GST; dsDNA, one strand shown
# How it was run: as §1
# ETV1 = ETV1 (Homo sapiens, UniProt P50549 1-477); conditions: protein: recombinant; tags: N-terminal GST; dsDNA, one strand shown
# How it was run: as §1
# ERF = molecular target: T6, ERF (Homo sapiens, UniProt P50548 1-548); conditions: protein: recombinant; tags: N-terminal GST; dsDNA, one strand shown
# T6 sequence: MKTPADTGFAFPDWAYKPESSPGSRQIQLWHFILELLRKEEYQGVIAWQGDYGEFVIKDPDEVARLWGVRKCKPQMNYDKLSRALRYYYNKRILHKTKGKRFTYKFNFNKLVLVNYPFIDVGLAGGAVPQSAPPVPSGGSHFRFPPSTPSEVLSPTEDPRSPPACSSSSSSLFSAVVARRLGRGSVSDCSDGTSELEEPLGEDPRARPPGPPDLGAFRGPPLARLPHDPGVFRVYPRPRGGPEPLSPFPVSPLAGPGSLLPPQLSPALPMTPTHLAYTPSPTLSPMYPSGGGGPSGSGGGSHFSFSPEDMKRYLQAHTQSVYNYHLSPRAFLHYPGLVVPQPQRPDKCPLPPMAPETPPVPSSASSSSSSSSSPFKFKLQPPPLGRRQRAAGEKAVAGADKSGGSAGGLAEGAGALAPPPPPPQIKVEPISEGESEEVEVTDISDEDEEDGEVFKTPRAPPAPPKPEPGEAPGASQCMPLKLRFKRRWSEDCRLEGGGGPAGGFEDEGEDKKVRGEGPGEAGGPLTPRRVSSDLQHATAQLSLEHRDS
# How it was run: as §1
# ETV3L = molecular target: T7, ETV3L (Homo sapiens, UniProt Q6ZN32 1-361); conditions: protein: recombinant; tags: N-terminal GST; dsDNA, one strand shown
# T7 sequence: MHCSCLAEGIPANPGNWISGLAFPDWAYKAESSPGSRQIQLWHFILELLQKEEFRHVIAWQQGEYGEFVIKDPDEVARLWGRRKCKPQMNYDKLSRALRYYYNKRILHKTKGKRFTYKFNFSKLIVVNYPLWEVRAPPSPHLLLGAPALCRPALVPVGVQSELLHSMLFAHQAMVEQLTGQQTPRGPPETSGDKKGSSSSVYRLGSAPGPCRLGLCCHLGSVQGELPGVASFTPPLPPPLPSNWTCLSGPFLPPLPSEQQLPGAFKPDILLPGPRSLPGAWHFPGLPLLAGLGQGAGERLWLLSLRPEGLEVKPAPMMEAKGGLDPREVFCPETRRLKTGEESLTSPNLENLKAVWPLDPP
# How it was run: as §1
# ETS2 = molecular target: T8, ETS2 (Homo sapiens, UniProt P15036 1-469); conditions: protein: recombinant; tags: N-terminal GST; dsDNA, one strand shown
# T8 sequence: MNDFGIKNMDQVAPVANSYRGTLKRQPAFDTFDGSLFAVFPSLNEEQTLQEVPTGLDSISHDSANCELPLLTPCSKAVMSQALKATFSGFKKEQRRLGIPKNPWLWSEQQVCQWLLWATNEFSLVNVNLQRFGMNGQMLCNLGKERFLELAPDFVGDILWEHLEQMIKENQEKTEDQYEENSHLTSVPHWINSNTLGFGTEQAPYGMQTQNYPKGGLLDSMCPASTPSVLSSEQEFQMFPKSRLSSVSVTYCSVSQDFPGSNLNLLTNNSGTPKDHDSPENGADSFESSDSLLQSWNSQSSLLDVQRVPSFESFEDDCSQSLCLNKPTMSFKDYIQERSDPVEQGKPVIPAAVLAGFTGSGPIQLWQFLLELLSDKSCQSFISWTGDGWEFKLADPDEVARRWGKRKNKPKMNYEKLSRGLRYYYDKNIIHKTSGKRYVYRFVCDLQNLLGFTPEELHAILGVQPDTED
# How it was run: as §1
# SPDEF = molecular target: T9, SPDEF (Homo sapiens, UniProt O95238 1-335); conditions: protein: recombinant; tags: N-terminal GST; dsDNA, one strand shown
# T9 sequence: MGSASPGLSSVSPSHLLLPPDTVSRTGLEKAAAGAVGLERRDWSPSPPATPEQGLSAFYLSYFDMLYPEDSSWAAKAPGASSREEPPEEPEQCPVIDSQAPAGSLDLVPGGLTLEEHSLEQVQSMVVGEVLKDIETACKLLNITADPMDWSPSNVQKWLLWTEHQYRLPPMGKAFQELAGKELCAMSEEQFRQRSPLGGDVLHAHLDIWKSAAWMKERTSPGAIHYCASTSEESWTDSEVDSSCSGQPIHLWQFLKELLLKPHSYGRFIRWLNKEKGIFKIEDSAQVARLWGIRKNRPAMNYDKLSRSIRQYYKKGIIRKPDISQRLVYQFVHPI
# How it was run: as §1
# ETV7 = molecular target: T10, ETV7 (Homo sapiens, UniProt Q9Y603 1-341); conditions: protein: recombinant; tags: N-terminal GST; dsDNA, one strand shown
# T10 sequence: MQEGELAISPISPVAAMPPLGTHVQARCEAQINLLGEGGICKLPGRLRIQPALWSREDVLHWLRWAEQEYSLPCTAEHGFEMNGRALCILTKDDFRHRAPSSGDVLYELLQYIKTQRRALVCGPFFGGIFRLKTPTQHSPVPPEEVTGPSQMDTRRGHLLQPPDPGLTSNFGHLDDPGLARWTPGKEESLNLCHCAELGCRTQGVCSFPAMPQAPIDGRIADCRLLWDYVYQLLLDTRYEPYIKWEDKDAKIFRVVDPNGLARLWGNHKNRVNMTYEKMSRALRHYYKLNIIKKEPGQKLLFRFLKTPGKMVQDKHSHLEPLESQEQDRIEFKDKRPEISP
# How it was run: as §1
# ELF5 = molecular target: T11, ELF5 (Homo sapiens, UniProt Q9UKW6-2 1-255); conditions: protein: recombinant; tags: N-terminal GST; dsDNA, one strand shown
# T11 sequence: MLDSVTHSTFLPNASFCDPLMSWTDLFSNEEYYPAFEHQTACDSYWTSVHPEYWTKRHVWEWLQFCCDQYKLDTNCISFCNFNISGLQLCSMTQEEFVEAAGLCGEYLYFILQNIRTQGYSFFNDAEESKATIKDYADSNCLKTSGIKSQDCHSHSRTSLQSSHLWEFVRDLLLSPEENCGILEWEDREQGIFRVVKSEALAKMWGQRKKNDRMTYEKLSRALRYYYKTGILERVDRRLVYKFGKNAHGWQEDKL
# How it was run: as §1
# ETV3 = molecular target: T12, ETV3 (Homo sapiens, UniProt P41162-2 1-143); conditions: protein: recombinant; tags: N-terminal GST; dsDNA, one strand shown
# T12 sequence: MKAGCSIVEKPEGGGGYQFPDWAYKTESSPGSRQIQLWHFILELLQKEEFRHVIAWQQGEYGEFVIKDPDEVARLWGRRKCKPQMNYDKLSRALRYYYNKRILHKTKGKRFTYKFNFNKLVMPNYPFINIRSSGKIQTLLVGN
# How it was run: as §1
# ETV6 = ETV6 (Homo sapiens, UniProt P41212 1-452); conditions: protein: recombinant; tags: N-terminal GST; dsDNA, one strand shown
# How it was run: as §1
# Chain of CRX (O43186 whole entry): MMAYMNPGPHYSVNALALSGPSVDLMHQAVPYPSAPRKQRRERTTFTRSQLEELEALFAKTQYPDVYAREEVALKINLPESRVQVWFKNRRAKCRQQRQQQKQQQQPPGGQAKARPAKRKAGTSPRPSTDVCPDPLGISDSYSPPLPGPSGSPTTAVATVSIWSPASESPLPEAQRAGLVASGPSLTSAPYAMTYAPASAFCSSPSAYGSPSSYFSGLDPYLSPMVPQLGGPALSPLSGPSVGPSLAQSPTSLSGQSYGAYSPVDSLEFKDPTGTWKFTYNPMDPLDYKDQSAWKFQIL
# Chain of ETV1 (P50549 whole entry): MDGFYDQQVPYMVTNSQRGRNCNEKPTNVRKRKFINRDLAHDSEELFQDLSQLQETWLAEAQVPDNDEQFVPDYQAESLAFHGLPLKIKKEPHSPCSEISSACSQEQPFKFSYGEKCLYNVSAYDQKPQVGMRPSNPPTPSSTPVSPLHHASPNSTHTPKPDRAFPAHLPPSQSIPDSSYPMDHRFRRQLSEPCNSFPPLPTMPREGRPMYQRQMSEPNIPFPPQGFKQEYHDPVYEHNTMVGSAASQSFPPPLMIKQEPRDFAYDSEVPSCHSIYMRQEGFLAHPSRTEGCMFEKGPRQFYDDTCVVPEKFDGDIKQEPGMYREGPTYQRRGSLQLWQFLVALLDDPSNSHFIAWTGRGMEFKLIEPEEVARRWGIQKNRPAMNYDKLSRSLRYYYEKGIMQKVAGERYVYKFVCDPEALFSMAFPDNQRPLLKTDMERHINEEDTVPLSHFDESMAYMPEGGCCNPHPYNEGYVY
# Chain of ETV5 (P41161 whole entry): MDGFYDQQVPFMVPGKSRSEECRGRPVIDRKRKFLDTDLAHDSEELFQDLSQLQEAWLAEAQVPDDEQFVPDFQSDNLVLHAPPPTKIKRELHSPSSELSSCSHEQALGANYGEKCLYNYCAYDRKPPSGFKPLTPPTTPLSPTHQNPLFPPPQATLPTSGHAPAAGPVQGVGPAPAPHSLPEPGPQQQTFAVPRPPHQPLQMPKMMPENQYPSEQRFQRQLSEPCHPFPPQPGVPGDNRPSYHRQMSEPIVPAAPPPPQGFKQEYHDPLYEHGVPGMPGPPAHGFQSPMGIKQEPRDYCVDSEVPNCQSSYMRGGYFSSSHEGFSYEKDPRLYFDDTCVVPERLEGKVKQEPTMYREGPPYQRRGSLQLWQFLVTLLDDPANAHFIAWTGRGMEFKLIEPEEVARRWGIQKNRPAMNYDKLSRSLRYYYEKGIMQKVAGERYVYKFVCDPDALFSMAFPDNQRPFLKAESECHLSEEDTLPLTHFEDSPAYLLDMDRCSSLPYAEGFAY
# Chain of ELF4 (Q99607 whole entry): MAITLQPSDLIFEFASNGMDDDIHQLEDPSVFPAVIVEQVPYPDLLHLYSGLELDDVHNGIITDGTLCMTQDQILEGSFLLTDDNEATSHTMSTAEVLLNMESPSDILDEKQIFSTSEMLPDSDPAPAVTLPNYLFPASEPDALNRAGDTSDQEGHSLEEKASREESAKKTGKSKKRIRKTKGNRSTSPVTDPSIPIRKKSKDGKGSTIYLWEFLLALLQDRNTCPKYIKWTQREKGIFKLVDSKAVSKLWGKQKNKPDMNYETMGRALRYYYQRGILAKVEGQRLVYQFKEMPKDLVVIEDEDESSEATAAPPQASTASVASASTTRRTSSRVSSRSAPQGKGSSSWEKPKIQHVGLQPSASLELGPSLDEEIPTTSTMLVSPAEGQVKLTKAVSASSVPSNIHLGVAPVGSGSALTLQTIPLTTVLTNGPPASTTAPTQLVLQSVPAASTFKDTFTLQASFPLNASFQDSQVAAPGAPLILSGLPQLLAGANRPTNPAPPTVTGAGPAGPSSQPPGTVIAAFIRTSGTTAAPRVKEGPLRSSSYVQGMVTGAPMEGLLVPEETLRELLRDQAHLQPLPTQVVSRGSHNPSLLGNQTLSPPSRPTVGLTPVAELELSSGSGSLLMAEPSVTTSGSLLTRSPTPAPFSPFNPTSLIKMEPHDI
# Chain of ETV6 (P41212 whole entry): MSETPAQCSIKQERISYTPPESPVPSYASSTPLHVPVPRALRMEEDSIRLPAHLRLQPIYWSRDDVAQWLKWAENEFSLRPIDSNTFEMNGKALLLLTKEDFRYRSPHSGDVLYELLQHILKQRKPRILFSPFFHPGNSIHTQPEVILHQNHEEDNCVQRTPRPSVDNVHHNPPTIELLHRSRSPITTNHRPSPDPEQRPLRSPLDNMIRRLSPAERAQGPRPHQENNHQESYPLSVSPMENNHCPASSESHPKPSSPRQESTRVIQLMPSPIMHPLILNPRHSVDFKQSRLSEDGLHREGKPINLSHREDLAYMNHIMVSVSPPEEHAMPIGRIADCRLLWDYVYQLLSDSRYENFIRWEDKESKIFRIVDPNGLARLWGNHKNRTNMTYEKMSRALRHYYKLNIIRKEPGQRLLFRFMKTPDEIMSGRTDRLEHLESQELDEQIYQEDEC
# Chain of HSF1 (Q00613 whole entry): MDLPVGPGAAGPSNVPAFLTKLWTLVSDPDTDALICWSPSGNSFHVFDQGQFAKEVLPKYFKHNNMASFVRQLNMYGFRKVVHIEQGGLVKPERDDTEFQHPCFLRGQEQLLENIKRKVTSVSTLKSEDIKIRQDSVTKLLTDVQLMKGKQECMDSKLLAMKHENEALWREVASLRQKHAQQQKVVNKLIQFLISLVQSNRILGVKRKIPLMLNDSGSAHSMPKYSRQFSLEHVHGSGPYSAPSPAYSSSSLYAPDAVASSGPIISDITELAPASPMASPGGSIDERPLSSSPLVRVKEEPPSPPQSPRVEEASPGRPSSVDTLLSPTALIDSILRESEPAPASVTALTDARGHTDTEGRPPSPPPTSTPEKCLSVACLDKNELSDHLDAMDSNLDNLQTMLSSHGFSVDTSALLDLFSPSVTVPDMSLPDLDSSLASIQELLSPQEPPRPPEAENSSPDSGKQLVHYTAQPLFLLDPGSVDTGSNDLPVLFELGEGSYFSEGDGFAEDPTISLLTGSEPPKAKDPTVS
sequence,measurement,setting,value
TCCTAC,binding signal,FEV,"1.4 fold enrichment (6-mer frequency, TF over GST control)"
same,binding signal,ETV5,"1.51 fold enrichment (6-mer frequency, TF over GST control)"
same,binding signal,HSF1,"1.21 fold enrichment (6-mer frequency, TF over GST control)"
same,binding signal,SPIC,"1.54 fold enrichment (6-mer frequency, TF over GST control)"
same,binding signal,ELF4,"1.41 fold enrichment (6-mer frequency, TF over GST control)"
same,binding signal,ELK4,"1.29 fold enrichment (6-mer frequency, TF over GST control)"
same,binding signal,ETV2,"1.59 fold enrichment (6-mer frequency, TF over GST control)"
same,binding signal,ELF3,"1.16 fold enrichment (6-mer frequency, TF over GST control)"
same,binding signal,CRX,"1.31 fold enrichment (6-mer frequency, TF over GST control)"
same,binding signal,ETV1,"1.39 fold enrichment (6-mer frequency, TF over GST control)"
same,binding signal,ERF,"1.5 fold enrichment (6-mer frequency, TF over GST control)"
same,binding signal,ETV3L,"1.52 fold enrichment (6-mer frequency, TF over GST control)"
same,binding signal,ETS2,"1.48 fold enrichment (6-mer frequency, TF over GST control)"
same,binding signal,SPDEF,"1.43 fold enrichment (6-mer frequency, TF over GST control)"
same,binding signal,ETV7,"1.39 fold enrichment (6-mer frequency, TF over GST control)"
same,binding signal,ELF5,"1.79 fold enrichment (6-mer frequency, TF over GST control)"
same,binding signal,ETV3,"1.48 fold enrichment (6-mer frequency, TF over GST control)"
same,binding signal,ETV6,"1.47 fold enrichment (6-mer frequency, TF over GST control)"
